Results on two molecules are retold here after PubChem BioAssay AID720568 (Broad Institute, 2013).

Results with a measured potency or affinity are listed apart. Activity calls are given as the source filed them. No rule for the calls is given here.

This assay is described as follows: toxicity toward HepG2 hepatoma cells – cell-based, dry powder samples, cytotoxicity control, dose response (AID 720568). To be noted: plate reader; series mostly up to 15 µM.

As for `COc1ccc(CSc2nnc(-c3ccccc3)o2)cc1`, the molecule was called inactive. Then `c1ccc(CSc2nnc(-c3ccccc3)o2)cc1`, with “inactive”.
